The first test is described as follows: probe aShh binding to arrayed compounds – biochemical, biotinylated probe, 635/667 nm fluorescence, primary screen (AID 1114).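 Also: probe is biotin-labelled aShh protein from a stem cell growth factor screen; measures binding of labelled protein to compounds printed on the slide; score merges feature fluorescence at 667 nm with signal-to-noise.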 The settings on record: small-molecule microarray, higher = more signal.
`CCOC(=O)C[C@H]1[C@H](OC(=O)c2ccccc2-c2ccccc2)[C@@H](NC(=O)C2CCCCC2)c2cc(OCCCO)ccc2N1C(=O)c1ccccc1` gave a composite z-score of -0.283.
In turn, `CO[C@H]1COC(=O)[C@H](C)NC(=O)CC=C[C@@H](C)[C@H](NS(=O)(=O)c2ccc(C)cc2)COC(=O)[C@@H](OCc2ccccc2)C=C[C@@H]1C` came in with a composite z-score of -0.167.
On the same count and under the same terms, to `CC(C)CNC(=O)[C@@]1(C)c2ccccc2C(=O)N(Cc2ccc(OC(F)(F)F)cc2)[C@H]1c1ccc(CO)cc1` belongs -0.0769; to `CC(C)C[C@@H]1NC(=O)[C@H]2C[C@@H](C(=O)NCCCCCC[N+](C)(C)C)[C@@H](c3ccc(O)cc3)N2C1=O`, 0.0856; to `C=CC[C@@]1(C(=O)NCC(O)CO)N=C(c2ccc(OCCCO)cc2)O[C@@H]1c1ccccc1CN=[N+]=[N-]` (stereo partly specified), 0.261.

The nature of the next test: probe aNog binding to arrayed compounds – biochemical, biotinylated probe, 635/667 nm fluorescence, primary screen (AID 1115).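 Also: probe is biotinylated aNog protein used at 0.15 µg/mL for 1 h at 4 C; z-score combines 667 nm fluorescence of each spot with its signal to noise.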 The following applies: small-molecule microarray, higher = more signal.
For `COCCOC(=O)N1C(=O)[C@@]2(c3cc(C#CC4(O)CCCCCC4)ccc31)[C@H](C(=O)N1CCCCCCC1)[C@H]1C(=O)O[C@H](c3ccccc3)[C@H](c3ccccc3)N1[C@@H]2c1ccc(O)cc1`, the composite z-score came out at 2.13.
`C=CCC(OC(C)=O)[C@@H]1[C@@H](N(Cc2cc3ccccc3o2)C(=O)Cc2ccc(F)cc2)c2cc(OCCCO)ccc2N1C(=O)c1ccc(-c2ccccc2)cc1` (stereo partly specified) gave a composite z-score of 0.389.
On the same count and under the same terms, to `O=C(CS)NCCCCCNC(=O)[C@H]1C[C@H]2C(=O)N[C@@H](Cc3ccccc3)C(=O)N2[C@H]1c1ccc(O)cc1` belongs 0.185; to `CO[C@H]1COC(=O)CC=C[C@@H](C)COC(=O)[C@@H](C)NC(=O)CC=C[C@@H]1C`, -0.139.
Take `CCC(=O)[C@]12O[C@@]3([C@@H]4C(=O)OCC[C@@H]41)N(Cc1ccccc1)C(C)=C(C(=O)OC)[C@@H](c1ccccc1)N3C2=O`: the composite z-score was -0.196.
Same read-out and setting: to `C[C@]1(C(=O)NCCN2CCOCC2)c2ccccc2C(=O)N(Cc2ccccc2)[C@H]1c1ccc(CO)cc1` belongs -0.195; to `CC[C@H]1C2=C3C(CC[C@H]4C(OC)OC[C@](C)([C@@H]34)N(C(=O)OC(C)(C)C)C2)C(CO)C1CO` (stereo partly specified), -0.128.
For the compound `O=C1c2ccccc2[C@@]2(Cc3ccccc3N(CC(F)(F)F)C2=O)[C@H](c2ccc(CO)cc2)N1C1CCCCC1`, the composite z-score was -0.369.
On the same count and under the same terms, to `C=C(C(=O)CC[C@H](OC(=O)c1ccccc1-c1ccccc1C(=O)O)c1ccc(CO)o1)C(C)C` belongs 0.265; to `CC1=C([C@H](O)CCc2ccccc2)[C@H](CO)[C@@H]2C(=O)N(Cc3ccccc3)C(=O)[C@@H]2C1`, -0.27; to `O=C1O[C@H](c2ccccc2)[C@H](c2ccccc2)N2[C@H]1[C@@H](C(=O)NC[C@H](O)c1ccccc1)[C@]1(C(=O)Nc3ccc(C#CC4=CCCCC4)cc31)[C@H]2c1ccc(OCCO)cc1`, 0.0884.
Regarding `COc1cc(Cc2cc3c(c(CCc4ccccc4)n2)[Si](C(C)C)(C(C)C)OC3)cc(OC)c1OC`, the composite z-score is -0.158.
For the compound `CO[C@H]1O[C@H](CO)[C@@H](OC(=O)CCc2ccccc2)[C@@H]2OC(=O)[C@H](Cc3cccc(Br)c3)C/C=C/C[C@@H](Cc3cccc(Br)c3)C(=O)O[C@@H]12`, the composite z-score was found to be 0.146.
The same measure, in the same setting: to `Cc1ccc(S[C@]2(C(=O)NCCCN(C)C)CC(=O)N(C3CCCCC3)[C@@H]2c2ccc(CO)cc2I)cc1` belongs 0.134; to `COC(=O)[C@@]1(Cc2ccccc2CN=[N+]=[N-])N=C(c2ccc(OCCCO)cc2)O[C@H]1c1ccccc1N=[N+]=[N-]`, 2.32; to `CO[C@@H]1COC(=O)[C@H](C)NC(=O)CC=C[C@@H](C)[C@H](OC)COC(=O)[C@H](C)NC(=O)CC=C[C@H]1C`, -0.248.
Take `COCCOC(=O)N1C(=O)[C@@]2(c3cc(C#CCNC(N)=O)ccc31)[C@H](c1ccc(OCCO)cc1)N1[C@H](c3ccccc3)[C@H](c3ccccc3)OC(=O)[C@H]1[C@@H]2C(=O)Nc1nc2ccccc2s1`: the composite z-score was found to be 0.402.
For the compound `C=CC[C@@]1(C(=O)N2CCOCC2)N=C(c2ccc(OCCCO)cc2)O[C@@H]1c1ccccc1`, the composite z-score is 0.34.
Still for that read-out and setting: to `COc1cc2c(cc1OC)CN(C(=O)[C@H]1[C@@H]3C(=O)O[C@@H](c4ccccc4)[C@@H](c4ccccc4)N3[C@@H](c3ccc(O)cc3)[C@]13C(=O)Nc1ccc(C#CC4(O)CCCCCC4)cc13)CC2` belongs 2.35; to `O=C/C=C/c1ccccc1Cl`, 0.0811.
Same read-out and setting: to `C=CCC(OC(C)=O)[C@@H]1[C@@H](N(Cc2cccc3ccccc23)C(=O)Cc2ccc(F)cc2)c2cc(OCCCO)ccc2N1C(=O)Cc1ccc2ccccc2c1` (stereo partly specified) belongs 0.0129; to `CC(=O)NCCCC[C@@H]1NC(=O)[C@@H]2C[C@H](C(=O)NCCCCCNC(=O)CS)[C@H](c3ccc(O)cc3)N2C1=O`, -0.0315; to `C[N+](C)(C)CCCCNC(=O)[C@@H]1C[C@@H]2C(=O)N3CCC[C@H]3C(=O)N2[C@@H]1c1cccc(OCCO)c1`, -0.0645.
The same measure, in the same setting: to `O=C(NCC(O)CO)[C@]1(Cc2ccccc2)N=C(c2ccc(OCCCO)cc2)O[C@@H]1c1ccccc1` (stereo partly specified) belongs 1.68; to `COC(=O)Cn1c(C(=O)N2CCCC2)cc2c1C[C@H]1CN(C(=O)c3ccccc3)[C@@](Cc3ccccc3)(C(=O)OC)[C@@H]21`, -0.374; to `CCOC(=O)[C@H]1C/C=C/C[C@H](C(=O)OCC)C(=O)O[C@H]2[C@@H](OC)O[C@H](CO)[C@@H](OC(=O)Nc3ccc(Br)cc3)[C@@H]2OC1=O`, 1.5.
Turning to `CO[C@@H]1COC(=O)[C@@H]2CCCN2C(=O)CC=C[C@@H](C)[C@H](OC)COC(=O)[C@@H]2CCCN2C(=O)CC=C[C@H]1C`, the composite z-score was -0.201.
The same measure, in the same setting: to `COCCOC(=O)N1C(=O)[C@@]2(c3cc(C#CCCO)ccc31)[C@H](c1ccc(O)cc1)N1[C@H](c3ccccc3)[C@H](c3ccccc3)OC(=O)[C@H]1[C@@H]2C(=O)Nc1nc2ccccc2s1` belongs -0.223; to `COc1cc2c(cc1OC)CN(C(=O)[C@@H]1[C@H]3C(=O)O[C@H](c4ccccc4)[C@H](c4ccccc4)N3[C@H](c3ccccc3OCCO)[C@@]13C(=O)Nc1ccccc13)CC2`, 0.0101; to `COc1ccc([Si](C)(C)[C@H]2[C@H](CCO)O[C@@]3(C(=O)N(Cc4ccc(N5CCCCC5=O)cc4)c4ccccc43)[C@@H]2C)cc1`, 0.338.
In turn, `CCCCO[C@H]1C[C@H]2C(Br)=C[C@@]1(CO)C(=O)[C@]21CO1` showed a composite z-score of -0.278.
On the same count and under the same terms, to `CCOC(=O)C[C@H]1[C@H](OC(=O)c2ccccc2-c2ccccc2)[C@@H](NC(=O)C2CCCCC2)c2cc(OCCCO)ccc2N1C(=O)c1ccccc1` belongs -0.0502; to `CO[C@H]1COC(=O)[C@H](C)NC(=O)CC=C[C@@H](C)[C@H](NS(=O)(=O)c2ccc(C)cc2)COC(=O)[C@@H](OCc2ccccc2)C=C[C@@H]1C`, -0.173.
`CC(C)CNC(=O)[C@@]1(C)c2ccccc2C(=O)N(Cc2ccc(OC(F)(F)F)cc2)[C@H]1c1ccc(CO)cc1`: the composite z-score amounted to 0.264.
Regarding `CC(C)C[C@@H]1NC(=O)[C@H]2C[C@@H](C(=O)NCCCCCC[N+](C)(C)C)[C@@H](c3ccc(O)cc3)N2C1=O`, the composite z-score was -0.169.
Still for that read-out and setting: to `C=CC[C@@]1(C(=O)NCC(O)CO)N=C(c2ccc(OCCCO)cc2)O[C@@H]1c1ccccc1CN=[N+]=[N-]` (stereo partly specified) belongs 0.824.

Source of the values: PubChem BioAssay.
